# The source made the active and inactive calls. The calls were made as follows: active = hit-call score of the fitted dose curve at least 0.9, where 1 is the maximum; inactive = score below 0.9.
# Read-out: Insulin-like growth factor-binding protein 1 (IGFBP1), IGFBP1 (gene 3484)
# Assay: LTEA_HepaRG_IGFBP1: Life Technologies and Expression Analysis (LTEA) Assay for Insulin-like growth factor-binding protein 1 (IGFBP1) using HepaRG (AID 2283508)
# Conditions: mRNA level, 48 h; actives raise or lower the signal
# Procedure: LTEA_HepaRG is a cell based, multiplexed-readout assay that uses HepaRG, a human liver cell line, with measurements taken at 48 hours after chemical dosing on a 96-well plate.LTEA_HepaRG_IGFBP1 is one of 102 assay component(s) measured in the LTEA HepaRG cell culture assay. It is a marker of Cell proliferation, survival, death.Data from the assay component LTEA_HepaRG_IGFBP1 was analyzed into 1 endpoint. This assay endpoint, LTEA_HepaRG_IGFBP1, was analyzed with bidirectional fitting relative to DMSO as the negative control and baseline of activity. Using a type of inducible reporter, measures of mRNA induction for gain or loss-of-signal activity can be used to understand regulation of transcription factor activity. To generalize the intended target to other relatable targets, this assay endpoint is annotated to the transporter intended target family, where the subfamily is hormone carrier protein.
# A total of 1060 chemcials from the ToxCast library were tested in eight-point concentration-response experiments. Cell culture and cytotoxicity assays were conducted at Thermo Fisher Scientific's Custom Services facility (Madison, WI). A single lot of human HepaRG cells (Thermo Fisher Scientific, Frederick, MD) was used for the cell culture experiments. 96-well format collagen type I coated plates of human HepaRG cells were prepared using established methods. Briefly, cryopreserved HepaRG cells were thawed, plated at a density of approximately 100,000 cells/well in HepaRG Thaw, Plate, and General Purpose media (HPRG770, Thermo Fisher Scientific), and incubated for 48 hours. 0.5% DMSO was selected as vehicle control to balance the requisite need of DMSO in HepaRG cultures to maintain differentiation (for example, baseline metabolism, proportions of hepatocytes vs. cholangiocytes), while enabling further hepatic receptor pathway activation (for example, PXR and CAR) in response to chemical exposure. 48 hours after plating, the culture medium was replaced with HepaRG Serum-Free Incudtion Media. Cells were exposed to each test chemical in duplicate and maintained in CO2 incubators for another 48 hours. Chemical plates were thawed to room temperature and 200x concentrations of treatment groups were prepared. 8-point conentration-reponse curves were made with the highest exposure at 100 uM, followed by half-log dilutions, all in 0.5% DMSO. Each test plate contained variouse controls, induction positive controls (1mM phenobarbital), cytotoxicity positive controls ([…] aflatoxin B1), vehicle controls (0.5% DMSO), and total lysis controls (0.5% DMSO). Cell morphology images were taken using an Essen IncuCyte FLR automated microscope, with six 96-well plates imaged in about 24 minutes. Images were captured and exported and JPEG files. Spent culture media was transfered to black-well plates for the LDH assay, and remaining media was sorted at -80 C for later use. Cells were treated with RLT buffer and frozen until shipped for gene expression analysis. Total RNA was isolated from the cell suspension in 75 uL of Buffer RLT (Qiagen, Germantown, MD 20874) by Quintiles/Expression Analysis (Durham, NC) using a custom isolation procedure. Total RNA from each plate well was transferred to a preamplification plate. Fluidigm's 96.96 Dynamic ArrayTM (Fluidigm, Amsterdam, the Netherlands) technology was used for gene expression analyses by quantitative reverse transcription polymerase chain reaction (qRT-PCR, performed by Quintiles/Expression Analysis, Durham, NC)89. Standard TaqManTM Assays (Applied Biosystems/ThermoFisher Scientific, Foster City, CA) were used to assess the expression of 93 genes selected based on their selectivity and sensitivity to important hepatic receptors known to be modulated by environmental chemicals; importance in human hepatocyte functionality; and hepatotoxicity. […]
SMILES,outcome,AC50
CC(=O)C(C)=CC1C(C)=CCCC1(C)C (stereo not given),inactive,
COc1cc(C=O)ccc1O,inactive,
C1CCC(SSC2CCCCC2)CC1,inactive,
COc1cc(-c2nc(NC(=O)c3cc4cc(C)cc(C)c4n3CC(=O)O)sc2CCC2CCCCC2)c(OC)cc1Cl,,3.83 µM (active)
CCCCCCCC=O,inactive,
COc1ccc2c(c1)c(CC(=O)O)c(C)n2C(=O)c1ccc(Cl)cc1,inactive,
CCCCN(CCCC)CCCC,inactive,
Oc1ccc2ccccc2c1N=Nc1ccccc1,,5.48 µM (active)
C=CCOC(=O)c1ccccc1C(=O)OCC=C,inactive,
CCCCCCCCCCCCCCCCCC(=O)O,inactive,
Cc1nc(C)nc(N2C[C@@H](C)N(c3ccnc([C@@H](C)O)n3)[C@@H](C)C2)n1,inactive,
CC(=O)OCCOCCOCCOC(C)=O,inactive,
Cc1nc(-c2ccc3c(c2)CCN(CCC2CCC(NC(=O)/C=C/c4ccc(F)cc4)CC2)CC3)no1 (stereo not given),inactive,
c1cc(-c2ccncc2)ccn1,inactive,
Cc1oc(-c2ccccc2)nc1CCOc1cccc2c1ccn2CCC(=O)O,,93.1 µM (active)
Cc1c(C(=O)O)c(O)cc2c1C(=O)c1c(O)c([C@@H]3O[C@H](CO)[C@@H](O)[C@H](O)[C@H]3O)c(O)c(O)c1C2=O,inactive,
O=C(O)CCCCC(=O)O,inactive,
COCCOCCOC,,0.683 µM (active)
CC1=C(/C=C/C(C)=C/C=C/C(C)=C/CO)C(C)(C)CCC1,inactive,
CC1(C)NC(=O)NC1=O,inactive,

SMILES,outcome,AC50
CCOc1ccc2c(c1)C(C)=CC(C)(C)N2,,50 µM (active)
CCOC(=O)CCC(=O)OCC,inactive,
CCCCCCOCCO,inactive,
C[Si]1(C)O[Si](C)(C)O[Si](C)(C)O[Si](C)(C)O1,inactive,
Cc1cccc(C)c1O,inactive,
CC(CO)OC(C)CO (stereo not given) (tested in a mixture with another compound),inactive,
CCCCCCCCCCCCCCCC,inactive,
Nc1ccc2c(c1)C(=O)c1ccccc1C2=O,,13.2 µM (active)
CCCCCCCCCCC,inactive,
O=[N+]([O-])C(CO)(CO)CO,inactive,
COc1ccc(S(=O)(=O)N2C(=O)[C@@](c3ccccc3OC)(N3C[C@H](O)C[C@H]3C(=O)N(C)C)c3cc(Cl)ccc32)c(OC)c1,,37.2 µM (active)
CNCc1cc(F)ccc1Oc1ccc(Cl)c(Cl)c1,,73.5 µM (active)
C=CCc1ccc(O)c(OC)c1,inactive,
CC=Cc1ccc(O)c(OC)c1,inactive,
CC(C)c1ccc(C(=O)N=C(N)N)cc1S(C)(=O)=O,,0.266 µM (active)
Clc1cc(Cl)c(Cl)cc1Cl,inactive,
CC(=O)OC/C=C(\C)CCC=C(C)C,inactive,
CCCCCCC(=O)OCC,inactive,
CCCCCC(=O)O,inactive,
O=c1[nH]cc(F)c(=O)[nH]1,inactive,
